Outcome data for 34 compounds are collected here from PubChem BioAssay AID624300 (Southern Research Specialized Biocontainment Screening …, 2012).

The structures appear in SMILES notation. Screen size: about 2,400 compounds; about 360 (15%) were called active.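 How the source made its calls: active means viability falls under 70% at one or more tested concentrations, taken as toxicity; inactive means viability stays over 70% at every dose.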 A selection follows. Entries that show only a call come without a potency. Potency and affinity values are given separately.

The nature of the experiment: viability loss in HeLa cells – cytotoxicity control for MgcRacGAP inhibitor project, dose response (AID 624300). To be noted: CellTiter-Glo luminescence, 24 h; series mostly up to 100 µM. For orientation: In ATP-based viability assays light output follows the ATP content of the culture.
For the compound `COc1cc(OC)c(OC)cc1CN1CCN(C(=O)c2cccc3ccccc23)CC1`, the outcome was inactive.

For `O=c1cc(-c2ccc(O)c(O)c2)oc2cc(O)c(C3OC(CO)C(O)C(O)C3O)c(O)c12` (centres undefined), the call was inactive.

Regarding `Oc1ccc(N2CCN(C(=S)NCCc3ccccc3)CC2)cc1`, the outcome was inactive.

Take `CC1(C)CNc2cc(N)ccc2S1`: the compound was classed as inactive.

As for `Nc1n[nH]c(=S)n1/N=C1/C(=O)Nc2ccccc21`, the result was inactive.

Turning to `CC(C)N1CCN(C(=O)c2cccc(Cl)c2)CC1`, the outcome was inactive.

Consider `Fc1ccc(CNCc2ccccc2Cl)cc1`, for which the result was inactive.

As to `C=CCc1cc(Cl)ccc1OCCN(C)C`, the call was inactive.

Regarding `CCN1CCN(CCCOc2ccc(Cl)cc2Br)CC1`, the compound was called inactive.

In the case of `Oc1ccc2ccc(Cl)cc2c1`, the result was inactive.

For the compound `CCn1nc(C)c(Br)c1C(=O)Sc1ccccc1Cl`, the call was inactive.

Consider `Cc1c(NC(=O)CNCc2ccc3c(c2)OCO3)c(=O)n(-c2ccccc2)n1C`, for which the call was inactive.

In the case of `Nc1ccc(N=Nc2ccc(N)cc2)cc1`, the compound was called inactive.

On to `COc1cccc(OC)c1NC(=O)CN1CCN(C)CC1`, for which the compound was called inactive.

`COc1ccc(/C=N/NC(=O)c2cnccn2)cc1O`: the call was inactive.

On to `O=C(CNCc1ccco1)Nc1cccc(S(=O)(=O)N2CCCCC2)c1`, for which the call was inactive.

In the case of `Cc1cn([C@H]2C[C@H](O)[C@@H](CNCC3=Cc4cc(O)ccc4OC3)O2)c(=O)[nH]c1=O`, the compound was classed as inactive.

Turning to `CCN(c1ccccc1)S(=O)(=O)c1ccc(Cl)c(NC(=O)CN(C)C2CCN(C)CC2)c1`, the result was inactive.

As for `CN1CCC(N(C)CC(=O)Nc2ccc3c(c2)OC(F)(F)O3)CC1`, the compound was classed as inactive.

Regarding `COc1cc(/C=C/C(=O)OCC(=O)N2CCN(C(=O)c3ccco3)CC2)ccc1O`, the compound was called inactive.

As to `CCn1c(=O)c2c3c(sc2n2c(=S)[nH]nc12)CCC3`, the result was inactive.

For the compound `CC1(C)OC(C)(C)/C(=C/Nc2ccc(O)cc2)C1=O`, the compound was called inactive.

With `O=C(Nc1ccc(O)cc1)c1ccccc1OCc1ccccc1`, the compound was called inactive.

On to `COc1cc(C(=O)N/N=C(\C)c2ccc(NC(=O)Cc3ccccc3)cc2)ccc1O`, for which the compound was called inactive.

For the compound `c1cc(CN2CCN(C3CCCCCC3)CC2)ccn1`, the compound was classed as inactive.

As to `O=C1CC(Nc2ccc(N3CCOCC3)cc2)C(=O)N1Cc1ccccc1` (centres undefined), the result was inactive.

`CSc1ccccc1NC(=O)CNCCCN1CCOCC1`: the result was inactive.

As for `COc1cc(CC(=O)OCC(=O)Nc2ccc(N(C)C)cc2)cc(OC)c1OC`, the outcome was inactive.

Regarding `Cc1cc(-c2n[nH]c(=S)n2/N=C/c2cccs2)n[nH]1`, the outcome was inactive.

Take `C=CCNCC(O)COc1ccc(C(C)=O)cc1OC` (centres undefined): the compound was classed as inactive.

With `CCCCNCC#CCOc1cc(C)ccc1C(C)C`, the compound was called inactive.

For `O=C(CNCc1ccco1)Nc1ccc(N2CCCCCC2)cc1`, the outcome was inactive.

For the compound `CC1CN(CCCCOc2ccc(Cl)c3ccccc23)CC(C)O1` (centres undefined), the outcome was inactive.

`Cc1ccccc1OCCN1CCCC1`: the compound was classed as inactive.
